Our source for the binding signal values is publication PMC7862700, “An all-to-all approach to the identification of sequence-specific readers for epigenetic DNA modifications on cytosine”.

Assay in all cases: DAPPL (digital affinity profiling via proximity ligation, sequencing); 10 mM Tris-HCl pH 7.5, 50 mM NaCl, 1 mM DTT, 4% glycerol, room temperature, 30 min; GST-TFs on glutathione beads, 16-mer random dsDNA library, 0.1% formaldehyde crosslink after washing; high values mean tight binding
One assay concerns the target T1, FLI1 (Homo sapiens, UniProt Q01543 1-452).
T1 sequence: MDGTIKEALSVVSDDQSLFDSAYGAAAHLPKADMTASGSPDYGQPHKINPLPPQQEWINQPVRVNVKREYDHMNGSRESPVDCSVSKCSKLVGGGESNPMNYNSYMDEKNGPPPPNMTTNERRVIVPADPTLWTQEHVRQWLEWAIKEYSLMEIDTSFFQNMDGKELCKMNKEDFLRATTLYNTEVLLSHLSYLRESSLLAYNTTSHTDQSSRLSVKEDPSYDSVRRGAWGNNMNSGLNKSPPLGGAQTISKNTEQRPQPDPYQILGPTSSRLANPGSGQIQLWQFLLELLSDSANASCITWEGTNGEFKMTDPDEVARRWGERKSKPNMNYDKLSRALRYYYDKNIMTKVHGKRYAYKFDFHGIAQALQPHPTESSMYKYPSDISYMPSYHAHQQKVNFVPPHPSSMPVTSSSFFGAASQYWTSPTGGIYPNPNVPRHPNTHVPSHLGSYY
Conditions: protein: recombinant; tags: N-terminal GST; dsDNA, one strand shown. The procedure, abridged:
(§1)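 Binding signal is given per hexamer as its read frequency for a factor divided by its frequency in the tag-only sample. GST-fused human transcription factors were expressed in yeast, captured on glutathione beads, barcoded with DNA and pooled with that sample, then incubated with 200 nmole of a 16-mer random double-stranded DNA library in Tris/NaCl/DTT/glycerol buffer for 30 min at room temperature. The pools were then washed, crosslinked, proximity-ligated, amplified by PCR and sequenced on an Illumina NextSeq500.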

The next assay has as its target T2, ELK1 (Homo sapiens, UniProt P19419 1-428).
T2 sequence: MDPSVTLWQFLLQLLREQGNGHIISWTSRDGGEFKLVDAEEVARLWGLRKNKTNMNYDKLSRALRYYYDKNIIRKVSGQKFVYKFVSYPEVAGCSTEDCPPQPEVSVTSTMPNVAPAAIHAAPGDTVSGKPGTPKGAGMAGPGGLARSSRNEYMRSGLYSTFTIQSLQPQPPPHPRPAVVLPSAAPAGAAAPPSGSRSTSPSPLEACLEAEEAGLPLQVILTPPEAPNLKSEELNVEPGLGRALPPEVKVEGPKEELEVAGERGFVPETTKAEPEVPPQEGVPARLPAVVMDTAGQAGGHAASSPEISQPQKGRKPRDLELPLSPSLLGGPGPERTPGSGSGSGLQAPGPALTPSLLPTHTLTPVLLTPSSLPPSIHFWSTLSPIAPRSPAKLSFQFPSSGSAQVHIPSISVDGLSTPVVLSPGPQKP
The following applies: protein: recombinant; tags: N-terminal GST; dsDNA, one strand shown. The procedure, abridged:
as §1

The target in a further assay is T3, GABPA (Homo sapiens, UniProt Q06546 1-454).
T3 sequence: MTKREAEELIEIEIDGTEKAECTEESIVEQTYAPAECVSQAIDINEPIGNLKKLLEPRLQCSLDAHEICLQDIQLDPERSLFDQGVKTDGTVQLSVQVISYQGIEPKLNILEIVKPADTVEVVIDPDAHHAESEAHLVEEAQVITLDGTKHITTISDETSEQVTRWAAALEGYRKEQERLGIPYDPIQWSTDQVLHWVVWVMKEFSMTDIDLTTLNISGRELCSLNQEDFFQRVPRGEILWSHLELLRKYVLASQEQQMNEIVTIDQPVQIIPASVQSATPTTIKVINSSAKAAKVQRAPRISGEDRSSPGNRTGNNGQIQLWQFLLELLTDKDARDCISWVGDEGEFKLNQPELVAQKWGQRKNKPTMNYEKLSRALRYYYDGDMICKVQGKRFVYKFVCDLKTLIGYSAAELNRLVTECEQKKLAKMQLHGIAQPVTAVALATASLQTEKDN
The following applies: protein: recombinant; tags: N-terminal GST; dsDNA, one strand shown. The method in brief: as §1

The next assay addresses T4, ERG (Homo sapiens, UniProt P11308 1-479).
T4 sequence: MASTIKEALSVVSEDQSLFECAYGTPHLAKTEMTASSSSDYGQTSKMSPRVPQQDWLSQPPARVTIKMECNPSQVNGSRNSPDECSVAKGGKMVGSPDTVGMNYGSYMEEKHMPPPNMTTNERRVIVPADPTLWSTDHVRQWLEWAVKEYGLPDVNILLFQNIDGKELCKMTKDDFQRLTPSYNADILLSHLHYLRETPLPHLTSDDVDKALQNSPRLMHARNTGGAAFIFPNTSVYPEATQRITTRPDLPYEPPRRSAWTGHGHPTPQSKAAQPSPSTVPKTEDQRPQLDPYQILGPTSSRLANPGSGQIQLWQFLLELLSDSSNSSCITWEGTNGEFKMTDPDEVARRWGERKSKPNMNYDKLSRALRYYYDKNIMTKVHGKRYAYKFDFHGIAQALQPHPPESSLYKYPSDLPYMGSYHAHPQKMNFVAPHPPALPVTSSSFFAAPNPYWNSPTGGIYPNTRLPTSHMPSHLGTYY
Conditions: protein: recombinant; tags: N-terminal GST; dsDNA, one strand shown. The method in brief:
as §1

The next assay has as its target ELF1 (Homo sapiens, UniProt P32519 1-619). The following applies: protein: recombinant; tags: N-terminal GST; dsDNA, one strand shown. The method in brief:
as §1

The target in a further assay is T5, EHF (Homo sapiens, UniProt Q9NZC4 1-300).
T5 sequence: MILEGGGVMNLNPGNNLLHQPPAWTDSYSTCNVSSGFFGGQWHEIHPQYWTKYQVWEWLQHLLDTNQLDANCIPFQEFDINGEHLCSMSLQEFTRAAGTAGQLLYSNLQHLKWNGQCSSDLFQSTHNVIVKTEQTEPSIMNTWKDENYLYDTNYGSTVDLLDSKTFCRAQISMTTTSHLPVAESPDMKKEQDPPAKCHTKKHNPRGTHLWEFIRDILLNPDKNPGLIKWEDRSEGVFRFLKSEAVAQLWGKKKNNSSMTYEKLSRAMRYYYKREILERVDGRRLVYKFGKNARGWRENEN
The following applies: protein: recombinant; tags: N-terminal GST; dsDNA, one strand shown. The method in brief:
as §1

For another assay, the target named is SPI1 (Homo sapiens, UniProt P17947 1-270). Conditions: protein: recombinant; tags: N-terminal GST; dsDNA, one strand shown. The procedure, abridged: as §1
For a further assay, the target named is SPIB (Homo sapiens, UniProt Q01892 1-262). Conditions: protein: recombinant; tags: N-terminal GST; dsDNA, one strand shown. The method in brief: as §1
Chain of SPIB (Q01892 whole entry): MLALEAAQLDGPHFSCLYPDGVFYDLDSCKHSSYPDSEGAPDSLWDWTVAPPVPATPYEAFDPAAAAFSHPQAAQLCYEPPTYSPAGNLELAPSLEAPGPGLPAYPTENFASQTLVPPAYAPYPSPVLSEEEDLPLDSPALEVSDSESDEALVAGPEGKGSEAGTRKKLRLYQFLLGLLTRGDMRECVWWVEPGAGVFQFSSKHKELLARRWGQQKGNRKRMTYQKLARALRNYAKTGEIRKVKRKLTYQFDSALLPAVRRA
Another assay concerns the target T6, ELK3 (Homo sapiens, UniProt P41970 1-407).
T6 sequence: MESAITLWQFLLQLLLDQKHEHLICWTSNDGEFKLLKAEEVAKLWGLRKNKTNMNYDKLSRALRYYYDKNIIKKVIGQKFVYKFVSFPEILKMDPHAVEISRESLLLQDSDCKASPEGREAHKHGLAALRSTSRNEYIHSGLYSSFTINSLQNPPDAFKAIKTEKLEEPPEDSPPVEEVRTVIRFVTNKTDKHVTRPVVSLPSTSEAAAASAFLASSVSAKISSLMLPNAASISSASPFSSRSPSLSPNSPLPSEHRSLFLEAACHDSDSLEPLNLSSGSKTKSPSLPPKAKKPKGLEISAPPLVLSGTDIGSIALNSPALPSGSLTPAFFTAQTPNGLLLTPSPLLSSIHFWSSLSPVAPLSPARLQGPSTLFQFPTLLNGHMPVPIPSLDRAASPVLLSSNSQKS
The following applies: protein: recombinant; tags: N-terminal GST; dsDNA, one strand shown. The method in brief:
as §1

A further assay addresses T7, FEV (Homo sapiens, UniProt Q99581 1-238).
T7 sequence: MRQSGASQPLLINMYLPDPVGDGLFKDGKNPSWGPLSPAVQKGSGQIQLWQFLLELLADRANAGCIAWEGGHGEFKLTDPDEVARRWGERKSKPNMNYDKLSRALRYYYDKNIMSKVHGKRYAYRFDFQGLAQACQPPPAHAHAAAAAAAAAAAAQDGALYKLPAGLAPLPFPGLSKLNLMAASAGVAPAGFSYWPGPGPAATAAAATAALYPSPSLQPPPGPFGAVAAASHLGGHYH
The following applies: protein: recombinant; tags: N-terminal GST; dsDNA, one strand shown. The procedure, abridged: as §1

The target in the next assay is ETV5 (Homo sapiens, UniProt P41161 1-510). Conditions: protein: recombinant; tags: N-terminal GST; dsDNA, one strand shown. The method in brief:
as §1

Another assay concerns the target HSF1 (Homo sapiens, UniProt Q00613 1-529). The following applies: protein: recombinant; tags: N-terminal GST; chain copies: 3; dsDNA, one strand shown. The method in brief: as §1
The target of a further assay is T8, SPIC (Homo sapiens, UniProt Q8N5J4 1-248).
T8 sequence: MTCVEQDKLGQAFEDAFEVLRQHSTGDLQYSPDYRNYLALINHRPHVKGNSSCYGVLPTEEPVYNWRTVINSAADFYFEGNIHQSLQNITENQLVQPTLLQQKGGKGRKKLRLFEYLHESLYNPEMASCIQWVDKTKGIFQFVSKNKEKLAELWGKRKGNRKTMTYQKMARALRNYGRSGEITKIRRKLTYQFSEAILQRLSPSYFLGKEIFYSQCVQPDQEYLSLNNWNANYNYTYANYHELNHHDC
The following applies: protein: recombinant; tags: N-terminal GST; dsDNA, one strand shown. The procedure, abridged:
as §1

The target of the next assay is ELF4 (Homo sapiens, UniProt Q99607 1-663). Conditions: protein: recombinant; tags: N-terminal GST; dsDNA, one strand shown. The procedure, abridged: as §1
Chain of ELF4 (Q99607 whole entry): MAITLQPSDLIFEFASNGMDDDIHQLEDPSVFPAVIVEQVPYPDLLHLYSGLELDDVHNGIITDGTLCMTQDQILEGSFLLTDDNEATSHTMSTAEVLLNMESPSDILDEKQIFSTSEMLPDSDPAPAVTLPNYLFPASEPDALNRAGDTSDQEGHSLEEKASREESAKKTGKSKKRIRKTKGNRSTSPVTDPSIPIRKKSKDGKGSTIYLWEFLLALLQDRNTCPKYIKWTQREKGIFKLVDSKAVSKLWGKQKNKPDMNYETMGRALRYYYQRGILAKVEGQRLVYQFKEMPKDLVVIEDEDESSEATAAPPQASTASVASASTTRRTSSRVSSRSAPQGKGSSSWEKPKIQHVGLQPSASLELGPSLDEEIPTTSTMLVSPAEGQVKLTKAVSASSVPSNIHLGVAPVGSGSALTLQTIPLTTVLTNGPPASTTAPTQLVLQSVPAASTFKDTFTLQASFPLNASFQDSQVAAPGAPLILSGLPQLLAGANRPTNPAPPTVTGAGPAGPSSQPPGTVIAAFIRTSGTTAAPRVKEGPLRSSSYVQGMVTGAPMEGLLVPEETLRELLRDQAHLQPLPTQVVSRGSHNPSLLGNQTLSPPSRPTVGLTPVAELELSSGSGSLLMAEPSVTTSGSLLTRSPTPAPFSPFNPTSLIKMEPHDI
Another assay deals with T9, ELK4 (Homo sapiens, UniProt P28324-2 1-405).
T9 sequence: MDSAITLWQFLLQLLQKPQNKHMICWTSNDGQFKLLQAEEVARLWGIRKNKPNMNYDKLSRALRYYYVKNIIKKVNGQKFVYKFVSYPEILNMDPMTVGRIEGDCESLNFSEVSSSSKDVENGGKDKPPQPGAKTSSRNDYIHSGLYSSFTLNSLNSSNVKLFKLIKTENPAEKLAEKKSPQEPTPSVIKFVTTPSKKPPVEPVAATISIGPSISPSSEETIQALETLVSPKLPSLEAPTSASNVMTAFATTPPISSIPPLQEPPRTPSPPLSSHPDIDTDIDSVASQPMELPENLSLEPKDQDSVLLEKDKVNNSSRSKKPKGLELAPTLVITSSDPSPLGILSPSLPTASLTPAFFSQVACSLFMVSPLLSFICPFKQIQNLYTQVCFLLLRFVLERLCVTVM
Conditions: protein: recombinant; tags: N-terminal GST; dsDNA, one strand shown. The method in brief: as §1

In a further assay the target is T10, ETV2 (Homo sapiens, UniProt O00321 1-342).
T10 sequence: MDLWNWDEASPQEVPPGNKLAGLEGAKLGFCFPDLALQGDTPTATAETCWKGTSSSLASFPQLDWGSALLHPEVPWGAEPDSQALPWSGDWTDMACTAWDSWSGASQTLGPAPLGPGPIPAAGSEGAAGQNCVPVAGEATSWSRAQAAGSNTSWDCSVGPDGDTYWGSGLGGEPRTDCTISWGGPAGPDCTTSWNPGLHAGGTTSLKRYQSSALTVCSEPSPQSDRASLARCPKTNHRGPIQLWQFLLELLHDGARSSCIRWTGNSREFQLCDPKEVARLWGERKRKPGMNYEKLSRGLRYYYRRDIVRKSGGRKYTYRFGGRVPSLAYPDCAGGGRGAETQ
The following applies: protein: recombinant; tags: N-terminal GST; dsDNA, one strand shown. The procedure, abridged: as §1

A further assay deals with T11, ELF3 (Homo sapiens, UniProt P78545 1-371).
T11 sequence: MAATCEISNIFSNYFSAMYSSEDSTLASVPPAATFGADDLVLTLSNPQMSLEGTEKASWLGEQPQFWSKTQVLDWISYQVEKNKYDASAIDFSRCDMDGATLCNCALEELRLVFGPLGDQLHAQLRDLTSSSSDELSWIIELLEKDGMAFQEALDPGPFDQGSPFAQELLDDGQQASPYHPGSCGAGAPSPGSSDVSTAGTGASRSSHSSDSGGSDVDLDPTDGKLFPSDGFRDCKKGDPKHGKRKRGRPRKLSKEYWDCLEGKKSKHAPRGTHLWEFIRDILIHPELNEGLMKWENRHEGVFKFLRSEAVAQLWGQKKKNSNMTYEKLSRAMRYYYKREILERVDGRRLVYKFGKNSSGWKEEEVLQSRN
The following applies: protein: recombinant; tags: N-terminal GST; dsDNA, one strand shown. The method in brief: as §1

The next assay deals with CRX (Homo sapiens, UniProt O43186 1-299). The following applies: protein: recombinant; tags: N-terminal GST; dsDNA, one strand shown. The procedure, abridged: as §1
Chain of CRX (O43186 whole entry): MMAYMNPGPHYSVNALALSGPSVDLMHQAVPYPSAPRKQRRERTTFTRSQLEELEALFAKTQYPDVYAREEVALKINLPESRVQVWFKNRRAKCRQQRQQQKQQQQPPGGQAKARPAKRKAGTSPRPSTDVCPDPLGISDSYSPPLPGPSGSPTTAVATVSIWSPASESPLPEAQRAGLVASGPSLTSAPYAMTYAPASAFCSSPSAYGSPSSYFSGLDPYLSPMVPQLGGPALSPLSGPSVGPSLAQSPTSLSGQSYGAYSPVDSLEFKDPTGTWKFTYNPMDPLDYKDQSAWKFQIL
Another assay deals with ETV1 (Homo sapiens, UniProt P50549 1-477). Conditions: protein: recombinant; tags: N-terminal GST; dsDNA, one strand shown. The method in brief:
as §1

Chain of ELF1 (P32519 whole entry): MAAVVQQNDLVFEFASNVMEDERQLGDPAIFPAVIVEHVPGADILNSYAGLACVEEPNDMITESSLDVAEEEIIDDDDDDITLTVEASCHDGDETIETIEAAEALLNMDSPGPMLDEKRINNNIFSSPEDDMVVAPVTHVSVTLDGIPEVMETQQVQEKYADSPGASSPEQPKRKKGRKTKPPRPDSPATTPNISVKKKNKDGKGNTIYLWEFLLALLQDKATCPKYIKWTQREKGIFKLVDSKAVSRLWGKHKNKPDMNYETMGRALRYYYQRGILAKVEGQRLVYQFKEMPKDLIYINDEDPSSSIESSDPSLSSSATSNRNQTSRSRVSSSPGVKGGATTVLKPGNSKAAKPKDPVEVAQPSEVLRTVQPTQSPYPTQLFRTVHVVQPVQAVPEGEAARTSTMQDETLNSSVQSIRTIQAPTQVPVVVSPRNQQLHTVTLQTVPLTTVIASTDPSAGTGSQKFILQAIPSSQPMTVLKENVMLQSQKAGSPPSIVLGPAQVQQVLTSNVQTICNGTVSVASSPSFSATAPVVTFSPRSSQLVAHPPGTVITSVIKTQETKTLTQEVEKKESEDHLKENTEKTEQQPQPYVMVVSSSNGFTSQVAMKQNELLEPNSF
Chain of HSF1 (Q00613 whole entry): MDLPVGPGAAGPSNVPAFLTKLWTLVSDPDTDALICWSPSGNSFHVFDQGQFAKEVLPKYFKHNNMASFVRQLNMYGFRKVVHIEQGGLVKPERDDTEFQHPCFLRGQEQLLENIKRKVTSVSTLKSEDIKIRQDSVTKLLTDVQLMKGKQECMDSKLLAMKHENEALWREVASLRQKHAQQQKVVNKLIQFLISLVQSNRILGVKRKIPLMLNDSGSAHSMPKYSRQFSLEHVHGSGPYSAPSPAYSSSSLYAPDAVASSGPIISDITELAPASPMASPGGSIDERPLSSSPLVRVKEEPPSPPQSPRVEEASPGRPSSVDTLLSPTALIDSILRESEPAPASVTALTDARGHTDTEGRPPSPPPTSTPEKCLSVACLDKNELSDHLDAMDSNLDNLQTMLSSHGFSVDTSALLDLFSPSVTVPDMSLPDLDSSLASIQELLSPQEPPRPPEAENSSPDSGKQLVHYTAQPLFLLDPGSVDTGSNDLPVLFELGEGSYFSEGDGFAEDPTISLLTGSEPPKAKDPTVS
Chain of ETV1 (P50549 whole entry): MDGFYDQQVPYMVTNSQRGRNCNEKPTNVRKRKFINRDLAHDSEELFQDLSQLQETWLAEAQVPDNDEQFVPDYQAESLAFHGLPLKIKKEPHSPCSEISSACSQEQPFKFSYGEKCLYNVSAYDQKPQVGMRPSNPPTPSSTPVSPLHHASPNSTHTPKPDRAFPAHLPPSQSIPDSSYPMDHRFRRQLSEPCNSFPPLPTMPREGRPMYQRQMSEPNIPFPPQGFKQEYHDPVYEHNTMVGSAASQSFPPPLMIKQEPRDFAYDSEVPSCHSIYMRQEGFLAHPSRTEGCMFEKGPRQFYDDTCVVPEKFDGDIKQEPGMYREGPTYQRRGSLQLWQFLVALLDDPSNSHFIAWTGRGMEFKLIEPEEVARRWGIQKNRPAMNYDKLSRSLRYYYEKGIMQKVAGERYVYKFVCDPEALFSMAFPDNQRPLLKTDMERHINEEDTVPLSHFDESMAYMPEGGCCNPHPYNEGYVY
Chain of ETV5 (P41161 whole entry): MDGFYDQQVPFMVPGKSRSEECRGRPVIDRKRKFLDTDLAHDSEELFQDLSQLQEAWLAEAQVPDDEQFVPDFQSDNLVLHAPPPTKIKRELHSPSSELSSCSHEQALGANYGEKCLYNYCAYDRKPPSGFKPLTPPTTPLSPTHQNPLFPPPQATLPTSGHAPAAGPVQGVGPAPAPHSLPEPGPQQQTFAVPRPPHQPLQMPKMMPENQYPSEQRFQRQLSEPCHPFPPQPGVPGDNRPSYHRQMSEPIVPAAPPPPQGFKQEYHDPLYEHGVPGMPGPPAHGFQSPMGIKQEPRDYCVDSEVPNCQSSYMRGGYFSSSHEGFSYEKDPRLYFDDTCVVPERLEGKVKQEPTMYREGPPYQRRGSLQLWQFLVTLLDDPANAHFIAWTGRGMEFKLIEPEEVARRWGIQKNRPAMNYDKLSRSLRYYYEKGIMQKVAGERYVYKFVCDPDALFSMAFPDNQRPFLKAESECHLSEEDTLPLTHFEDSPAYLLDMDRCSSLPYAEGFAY

Turning to TCCCTG, the binding signal is 1.28 fold enrichment (6-mer frequency, TF over GST control) in the assay with FLI1; 1.25 fold enrichment (6-mer frequency, TF over GST control) in the assay with ELK1; 1.36 fold enrichment (6-mer frequency, TF over GST control) with GABPA; 1.28 fold enrichment (6-mer frequency, TF over GST control) with ERG; 1.32 fold enrichment (6-mer frequency, TF over GST control) in the assay with ELF1; 1.33 fold enrichment (6-mer frequency, TF over GST control) with EHF. The binding signal in the assay with SPI1 was 1.29 fold enrichment (6-mer frequency, TF over GST control); with SPIB, 1.35 fold enrichment (6-mer frequency, TF over GST control); with ELK3, 1.14 fold enrichment (6-mer frequency, TF over GST control); with FEV, 1.28 fold enrichment (6-mer frequency, TF over GST control); in the assay with ETV5, 1.35 fold enrichment (6-mer frequency, TF over GST control); with HSF1, 1.24 fold enrichment (6-mer frequency, TF over GST control). In addition, the binding signal with SPIC was 1.38 fold enrichment (6-mer frequency, TF over GST control); with ELF4, 1.31 fold enrichment (6-mer frequency, TF over GST control); in the assay with ELK4 it was 1.19 fold enrichment (6-mer frequency, TF over GST control); with ETV2, 1.38 fold enrichment (6-mer frequency, TF over GST control); with ELF3, 1.2 fold enrichment (6-mer frequency, TF over GST control); with CRX, 1.3 fold enrichment (6-mer frequency, TF over GST control). In the assay with ETV1, the binding signal is 1.35 fold enrichment (6-mer frequency, TF over GST control).
